Experimental data from PubChem BioAssay AID1813 (Broad Institute, 2009).
Hit rate of the full screen: of about 300,000 compounds, about 2,500 (0.83%) were called active. The full list was thinned out, with actives kept by preference. Values without a mark were called inactive. No stated cut-off is given here; in the data, active means inhibition above about 60%; inconclusive means no clear call, values can overlap the other calls; inactive means below that.

Test: MLPCN primary screen, SNCA 5' untranslated region (AID 1813);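 further: H4 neuroglioblastoma cells stably carrying SNCA 5'UTR luciferase fusion; 0% = DMSO wells and 100% = positive control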
Settings: alpha-synuclein 5'UTR reporter, inhibitor activity; active compounds read high; tested at 7.5 µM

SMILES | inhibition
CC(CNS(=O)(=O)c1ccc(Br)cc1)CN(C)C (stereo not given) | 22%
N#C/C(=C\c1cccnc1)C(=O)Nc1ccc(SC(F)F)cc1 | 1.4%
CCOC(=O)c1ccc(NC(=O)c2c(N)n(C)c(=O)[nH]c2=O)cc1 | -15.4%
CC(=O)c1ccc(S(=O)(=O)N2CCN(c3nc4c(C)c(C)ccc4cc3C#N)CC2)cc1 | 15.2%
Cc1cc(C)n(-c2c(F)c(F)c(COC(=O)c3ccccc3)c(F)c2F)n1 | 6.91%
CCOc1ccc(S(=O)(=O)N/N=C(\C)c2ccc(Cl)c(Cl)c2Cl)cc1 | 2.56%
O=[n+]1c2c(n([O-])c3cc(Br)ccc31)CCC2 | 10.3%
COc1ccc(NC(=O)C(C)SCc2ccccc2)cc1 (stereo not given) | -18.2%
CC(Sc1nnc(COc2ccccc2)n1-c1ccccc1)C(=O)O (stereo not given) | -1.97%
CN1CCN(CCCNC(=O)c2ccc(/C=C3\Oc4ccccc4N(Cc4ccc(Cl)cc4)C3=O)cc2)CC1 | 96.5% (active)
COc1ccc(-c2cn(-c3ccc(OC)cc3)c(=S)[nH]2)cc1 | -129%
O=S(=O)(c1ccc(-c2ccccc2)cc1)N1CCCC1 | 1.66%
COc1ccc(S(=O)(=O)NCC(c2ccc(C)cc2)N2CCN(C)CC2)cc1OC (stereo not given) | -8.67%
Cc1ccc(C)c(NC(=O)COC(=O)Cn2c(C)csc2=O)c1 | 3.94%
COC(=O)Cc1csc(Nc2c(C)n(C)n(-c3ccccc3)c2=O)n1 | 14.1%
O=c1cc(-c2ccccc2)[nH]c2cc(F)ccc12 | 93.3% (active)
COc1ccc(/C=C/c2noc(-c3ccccc3OC(C)=O)n2)cc1 | -34.8%
CCN(CC)CCNCc1ccc(OCc2ccc(Cl)nc2)c(OC)c1 | -27.5%
COc1ccccc1/C=N/Nc1nc(C)c(C(C)=O)s1 | -154%
COc1ccc(C2CC(=O)Nc3cc(C)c(C)cc32)c(OC)c1OC (stereo not given) | 22.4%
Cc1ccc(NC(=O)COc2ccc(/C=C3/NC(=O)NC3=O)cc2)cc1 | 1.96%
O=S(=O)(NCc1ccc(Cl)cc1Cl)c1cccs1 | -22.7%
CC(=O)c1ccc(NC(=O)CCc2nnc3ccc(NCc4ccco4)nn23)cc1 | -95.3%

SMILES | inhibition
CN1CCN(C2Cc3ccc(Cl)cc3Sc3ccc(F)cc32)CC1 (stereo not given) | 104% (active)
COc1ccc(Cc2nnc(NC(=O)c3ccc(OC)cc3OC)s2)cc1 | -62.4%
CSc1nnc(NC(=O)c2nc(S(=O)(=O)Cc3ccc(C)cc3)ncc2Cl)s1 | -15.6%
Cc1ccc2sc(N(CCN(C)C)C(=O)/C=C/c3cccs3)nc2c1C | -3.93%
Cc1cccn2c(=O)c3cc(C(=O)NCCN4CCOCC4)c(=N)n(Cc4cccnc4)c3nc12 | 97% (active)
COc1ccc(NC(=O)c2cccc3c2C(=O)N(CC2CCCO2)C3)cc1OC (stereo not given) | 32.1%
CC(=NCc1ccco1)c1c(C(F)(F)F)[nH]n(-c2nc3ccccc3s2)c1=O | -117%
COc1ccc(Cl)cc1-n1c(=S)sc2c(=O)n(-c3ccc(F)cc3)c(SCC(=O)O)nc21 | 14.1%
Cc1nc(-c2nnc(SCC(=O)Nc3cc(C(F)(F)F)cc(C(F)(F)F)c3)n2C)cs1 | 15.6%
Nc1nonc1-n1nnc(C(=O)N/N=C/c2cc(Br)ccc2O)c1CSC1=NCCS1 | 94.1% (active)
CCCOc1ccc(C(=O)CCC(=O)OC(C)C(=O)Nc2ccc(NC(C)=O)cc2)cc1 (stereo not given) | -18.6%
CC1=NNC(=O)C1Cc1c(Cl)cccc1Cl (stereo not given) | 27%
COc1ccc(C(=O)C2CCCN(S(=O)(=O)c3cccc(C)c3)C2)c(C)c1 (stereo not given) | -3.32%
C/C(=N\NC(=O)c1ccccc1F)c1ccccn1 | 83% (active)
Nc1nonc1-n1nnc(C(=O)N/N=C/c2c[nH]c3ccccc23)c1-c1ccccc1 | 1.28%
O=C(Cc1ccccc1)N1N=C(c2ccncc2)CC1(O)C(F)(F)F (stereo not given) | 18.6%
Nc1nc(Nc2ccccc2F)nc(NC2CCCCC2)c1[N+](=O)[O-] | 30.2%
CCN(CC)S(=O)(=O)c1ccc(-c2cn3ccc(C)cc3n2)cc1 | -169%
O=S(=O)(c1ccc(F)cc1)N1CCN(C(=S)NC2CCCC2)CC1 | 4.9%
CC(C)(C)C(=O)Nc1ccc(C(=O)N/N=C/c2ccccc2OC(=O)c2ccc(Cl)cc2Cl)cc1 | 65.2% (active)
CC(C)C[C@H](CO)Nc1nc(N(C)c2cccc(Cl)c2)c2ncn(C(C)C)c2n1 | 24.9%
CC1CCCCN1S(=O)(=O)c1ccc(C(=O)Nc2nnc(-c3cccs3)o2)cc1 (stereo not given) | 89.9% (active)
